Assay outcomes as filed in PubChem BioAssay.
Rows were chosen to be rich in hits. Some 3.2% of all compounds tested hit in one or more screens of this group.
MsrA inh: inhibits bovine methionine sulfoxide reductase A; actives 0.75% (n = 360,000); purified bovine MsrA, absorbance read-out; inhibition, % at 15.5 µM; in the data active means inhibition above about 4.5%
Pemphigus Ab inh: inhibitors of pemphigus antibody binding to human desmoglein-3. binding (percent of control), % at 10 µM. actives 0.48% (n = 310,000). P32926. AID 588358. DSG3-coupled beads, scFv-anti-DSG3-GFP binding, flow cytometry; active compounds read low;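 active means binding more than 3 SD below its plate's average and above zero; inconclusive means below that plate limit but binding exactly zero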;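 further: hits lower antibody fragment binding to DSG3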
Target sequence (P32926 whole entry, looked up, the tested form may be a part): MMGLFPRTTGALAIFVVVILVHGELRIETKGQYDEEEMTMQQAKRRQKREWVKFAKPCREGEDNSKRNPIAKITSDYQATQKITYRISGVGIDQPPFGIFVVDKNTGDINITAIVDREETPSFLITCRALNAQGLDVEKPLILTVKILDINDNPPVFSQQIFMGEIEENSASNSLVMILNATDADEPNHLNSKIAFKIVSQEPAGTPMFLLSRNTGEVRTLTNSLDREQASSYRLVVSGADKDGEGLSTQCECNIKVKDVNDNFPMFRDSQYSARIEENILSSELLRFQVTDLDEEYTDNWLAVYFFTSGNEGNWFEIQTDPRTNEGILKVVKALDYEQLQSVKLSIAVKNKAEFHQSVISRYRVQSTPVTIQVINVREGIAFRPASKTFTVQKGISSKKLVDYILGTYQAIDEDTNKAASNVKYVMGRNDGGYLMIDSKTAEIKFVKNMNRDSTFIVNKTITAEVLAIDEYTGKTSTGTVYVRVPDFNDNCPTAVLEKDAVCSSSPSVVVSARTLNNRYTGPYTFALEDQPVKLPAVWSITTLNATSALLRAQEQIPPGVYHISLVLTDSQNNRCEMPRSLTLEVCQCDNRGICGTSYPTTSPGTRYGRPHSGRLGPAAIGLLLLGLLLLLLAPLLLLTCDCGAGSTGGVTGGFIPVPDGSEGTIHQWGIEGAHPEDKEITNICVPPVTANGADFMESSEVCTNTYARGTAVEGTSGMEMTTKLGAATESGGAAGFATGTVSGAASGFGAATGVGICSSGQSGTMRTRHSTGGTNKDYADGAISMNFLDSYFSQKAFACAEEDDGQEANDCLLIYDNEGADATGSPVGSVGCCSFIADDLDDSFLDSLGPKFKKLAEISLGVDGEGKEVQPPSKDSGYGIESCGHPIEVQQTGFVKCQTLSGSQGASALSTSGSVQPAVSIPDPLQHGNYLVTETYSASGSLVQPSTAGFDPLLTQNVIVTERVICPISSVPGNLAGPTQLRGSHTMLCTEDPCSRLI
DAGLB inh: diacylglycerol lipase beta (human) inhibition; actives 0.059% (n = 340,000); HEK293T DAGLB membrane lysate, EnzChek fluorogenic substrate; inhibition, % at 5.17 µM; in the data active means inhibition above about 34%
rCAG binder: r(CAG) repeat RNA binding. TO-PRO-1 dye displacement fluorescence. actives 1.3% (n = 370,000). AID 651821. inhibition, % at 3 µM;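 active means inhibition above the plate cutoff, the mean of all test compounds on that plate plus 3 SD, cut at about 35% in these data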;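 further: higher means more dye released from RNA so lower well fluorescence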
bovine MsrA act: bovine methionine sulfoxide reductase A activation. activation, % at 10.6 µM. purified bovine MsrA, absorbance read-out. AID 602163. actives 0.3% (n = 360,000); in the data active means activation above about 7.5%
NadD block: NadD (S. aureus) enzyme inhibition | purified NadD enzyme, colorimetric absorbance read-out | actives 0.78% (n = 360,000) | inhibition, % at 20 µM; in the data active means inhibition above about 26%
Of the large screens only hits and unclear results are named; the others gave an inactive call.

COC(=O)CSc1nc2nc(-c3cccs3)cc(C(F)(F)F)c2c(=O)[nH]1	none
CCOC(=O)N1CCC(Nc2c(Nc3cccc(CC)c3)c(=O)c2=O)CC1	MsrA inh 4.6
O=C(Nc1ccc(-c2nc3ccccc3o2)cc1)c1ccc(N2C(=O)C3C4C=CC(C4)C3C2=O)cc1 (stereo not drawn)	Pemphigus Ab inh 55.2
O=[N+]([O-])c1ccc(/C=N/n2cnc3ccccc32)s1	bovine MsrA act 18
O=C(NCc1ccc(Cl)cc1)C(=O)Nc1nccs1	Pemphigus Ab inh 76
CCOC(=O)c1ccc(NC(=S)N2CCN(S(C)(=O)=O)CC2)cc1	Pemphigus Ab inh 57
Cc1c(N=Nc2c(-c3ccc([N+](=O)[O-])cc3)[nH]n(C(N)=S)c2=O)cccc1[N+](=O)[O-]	NadD block 81
Nc1c(C(=O)NC2CC2)sc2nc3c(c(-c4ccco4)c12)CC/C3=C/c1ccco1	NadD block 93 (no result: MsrA inh, Pemphigus Ab inh, rCAG binder)
COc1ccc(C(C(=O)N(C)C2CCCC2)N(Cc2ccc(F)cc2)C(=O)c2csc3ccc(Cl)cc23)cc1OC (stereo not drawn)	none (no result: MsrA inh, Pemphigus Ab inh, DAGLB inh, bovine MsrA act, NadD block)
COc1cc2c(cc1OC)CN(C(=O)c1ccc(Cl)c(S(=O)(=O)N3CCCC3)c1)CC2	none (no result: Pemphigus Ab inh)
Cc1ccc(-c2nn(-c3ccccc3)cc2/C=C2\SC(=S)N(CC(=O)O)C2=O)cc1	NadD block 41
Cc1ccc2oc(-c3ccc(NC(=O)CC(C)C)cc3)nc2c1	Pemphigus Ab inh -15.2
Cc1cccc(CS(=O)(=O)c2ncc(Cl)c(C(=O)Nc3nnc(C(C)C)s3)n2)c1	Pemphigus Ab inh 93 (no result: MsrA inh, rCAG binder)
Nc1nc2ccccc2n1/N=C/c1ccc(Br)cc1	none
Nc1ccc(C(=O)N/N=C/c2ccc(N3CCOCC3)s2)cc1	none
CCNC(=S)N=Nc1c(O)[nH]c2ccc([N+](=O)[O-])cc12	Pemphigus Ab inh 40
CCN(CC)S(=O)(=O)c1cccc(NC(=O)C2SC(=Nc3ccc(C)cc3C)C(C(=O)NC(C)COC)=C2N)c1 (stereo not drawn)	NadD block 44 (no result: Pemphigus Ab inh)
COC(=O)C1=C(C)NC(=O)/C1=C\c1cc(C)n(-c2cc(C)cc(C)c2)c1C	NadD block 32
COCCn1c(=NC(=O)c2cc(Cl)sc2Cl)sc2cc(S(N)(=O)=O)ccc21	none
S=c1[nH]nc(COc2ccccc2)n1/N=C/C=C/c1ccccc1	none
CC1CCCN(C(=O)CSc2nnc(-c3cccnc3)n2C2CCCCC2)C1 (stereo not drawn)	Pemphigus Ab inh 61
CCC1=C(NCc2ccccc2)COC1=O	none
CCCCCCC(=O)NC1CCCCN(Cc2ccc(Cl)cc2)C1=O (stereo not drawn)	none (no result: MsrA inh, Pemphigus Ab inh, DAGLB inh, bovine MsrA act, NadD block)
CCCCCCCCN1CN2Cc3cc(OC)ccc3C2CS1(=O)=O (stereo not drawn)	none (no result: MsrA inh, Pemphigus Ab inh, DAGLB inh, bovine MsrA act, NadD block)
N#C/C(=C/c1ccccc1)c1nn(CCO)c(N)c1C#N	none
COc1ccc(CNC(=O)COc2cc3c(c4oc(=O)cc(C)c24)CCC(C)(C)O3)c(OC)c1	none (no result: Pemphigus Ab inh, DAGLB inh)
CCCC(C)NC(=O)c1ccc(F)cc1 (stereo not drawn)	Pemphigus Ab inh 27.4
O=C(/C=C/c1cc[n+](CC(=O)c2ccc3cccc4c3c2CC4)cc1)c1ccc2cccc3c2c1CC3	Pemphigus Ab inh 63, NadD block 83 (no result: MsrA inh, rCAG binder)
CS(=O)(=O)N1CCN(c2ccccc2NC(=O)c2ccc([N+](=O)[O-])o2)CC1	Pemphigus Ab inh 28
Cc1ccccc1OCc1nnc(SCC(=O)NCc2ccccc2)n1C	none (no result: Pemphigus Ab inh)
Cc1[nH]c2c(C)cccc2c1CCNC(=O)c1ccc2c(c1[N+](=O)[O-])C(=O)c1ccccc1C2=O	NadD block 35
Nc1ccc2nc(SCC(=O)c3ccccc3)sc2c1	Pemphigus Ab inh 91.9
CC(=O)Nc1ccc(NC(=S)NC(=O)c2ccc(-c3ccccc3)cc2)cc1	Pemphigus Ab inh 71 (no result: DAGLB inh)
Cc1c(N2C(=O)/C(=C\c3cccc4ccccc34)SC2=S)c(=O)n(-c2ccccc2)n1C	NadD block 42 (no result: Pemphigus Ab inh)
COC(=O)[C@]12C[C@H](CC(=O)NCCCCc3ccccc3)C(=O)N(CCc3ccc(OC)c(OC)c3)C1=C[C@H](C(C)(C)C)O[C@@H]2C	none (no result: MsrA inh, Pemphigus Ab inh, DAGLB inh, bovine MsrA act, NadD block)
Oc1ccc(N=Nc2ccccc2-c2nn[nH]n2)c(O)c1	Pemphigus Ab inh inconclusive, rCAG binder 79.0
CCOc1ccc(-c2nn(-c3ccccc3)cc2/C=C2\SC(N)=NC2=O)cc1C	NadD block 32
CCN(CC)c1ccc(/C=N/NC(=O)c2ccoc2C)c(O)c1	Pemphigus Ab inh 48
COc1ccc(-c2ccnc3[nH]n(-c4ccccc4)c(=O)c23)cc1	Pemphigus Ab inh 87
